Measured values published in PubChem BioAssay AID861 (The Scripps Research Institute Molecular Screening Center, 2007).
The whole screen tested about 200,000 compounds, of which about 360 (0.18%) were called active. The sample holds actives, similar compounds and a random draw of the others, so the mix is not that of the screen. A number with no mark means an inactive call. Rule as the data show it: active = inhibition above about 25%; inactive = the rest.

What follows are molecules tested against Toll-like receptor 4 (Homo sapiens) + Myeloid differentiation primary response protein MyD88 (Homo sapiens) (UniProt O00206+Q99836) (assay: disruptors of TLR4 binding to MyD88 – cell-based, HeLa CL3-4, BLA complementation, FRET ratio, primary screen (AID 861;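 also: 0% = vehicle and 100% = reference inhibitor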)). Settings: HeLa CL3-4 TLR4/MyD88 BLA complementation, at 8.4 µM, active compounds read high.
Chain of Toll-like receptor 4 (Homo sapiens) + Myeloid differentiation primary response protein MyD88 (Homo sapiens) (O00206 whole entry, looked up): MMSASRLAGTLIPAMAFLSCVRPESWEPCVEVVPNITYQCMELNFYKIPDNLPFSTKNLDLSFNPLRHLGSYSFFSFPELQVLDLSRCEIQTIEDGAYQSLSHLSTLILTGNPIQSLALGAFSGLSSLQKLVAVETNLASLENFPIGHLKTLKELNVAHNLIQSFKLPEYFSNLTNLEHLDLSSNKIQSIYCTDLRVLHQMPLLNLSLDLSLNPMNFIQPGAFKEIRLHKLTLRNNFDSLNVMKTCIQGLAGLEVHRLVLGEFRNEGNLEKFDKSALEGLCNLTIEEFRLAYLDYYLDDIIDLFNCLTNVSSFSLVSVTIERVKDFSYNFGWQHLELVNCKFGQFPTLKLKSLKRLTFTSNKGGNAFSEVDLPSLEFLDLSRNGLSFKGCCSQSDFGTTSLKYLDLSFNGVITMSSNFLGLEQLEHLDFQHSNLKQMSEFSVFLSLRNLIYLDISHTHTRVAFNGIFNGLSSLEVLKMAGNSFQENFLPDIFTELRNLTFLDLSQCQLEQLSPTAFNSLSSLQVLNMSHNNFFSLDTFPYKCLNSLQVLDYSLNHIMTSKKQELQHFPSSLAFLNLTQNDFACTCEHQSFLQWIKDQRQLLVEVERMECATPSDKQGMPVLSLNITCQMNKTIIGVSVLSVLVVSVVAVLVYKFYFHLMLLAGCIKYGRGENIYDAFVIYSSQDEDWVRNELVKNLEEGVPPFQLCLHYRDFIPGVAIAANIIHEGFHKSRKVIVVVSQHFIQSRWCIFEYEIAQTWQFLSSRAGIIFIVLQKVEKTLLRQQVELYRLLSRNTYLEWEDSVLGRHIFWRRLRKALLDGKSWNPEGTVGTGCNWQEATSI
Chain of Toll-like receptor 4 (Homo sapiens) + Myeloid differentiation primary response protein MyD88 (Homo sapiens) (Q99836 whole entry, looked up): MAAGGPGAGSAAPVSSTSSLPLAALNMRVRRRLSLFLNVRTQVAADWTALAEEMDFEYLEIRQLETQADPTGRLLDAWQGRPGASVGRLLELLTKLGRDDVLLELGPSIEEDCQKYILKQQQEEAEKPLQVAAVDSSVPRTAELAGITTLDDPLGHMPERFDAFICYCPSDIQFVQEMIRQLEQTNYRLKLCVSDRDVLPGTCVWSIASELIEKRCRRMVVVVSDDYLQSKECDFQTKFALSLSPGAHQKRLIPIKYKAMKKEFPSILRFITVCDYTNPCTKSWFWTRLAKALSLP

| SMILES | inhibition |
| --- | --- |
| COc1ccc(NC(=S)Nc2ccc(S(N)(=O)=O)cc2)c(C)c1 | -9.09% |
| Cc1[nH]c2ccccc2c1/C=N\NC(=O)Cn1nnc(-c2ccccc2)n1 | -5.01% |
| O=C(Cc1csc(Nc2nc(=S)[nH]c3ccccc23)n1)NCCCN1CCN(c2cccc(Cl)c2)CC1 | -1.51% |
| CC(=O)C1C(c2ccc(Cl)cc2)c2c(n[nH]c2C)CC1(C)O (configuration not stated) | -3.07% |
| CCn1c(SCc2cc(=O)n3ccsc3n2)nc2ccccc21 | -21.4% |
| CSc1ccc(/C=N/N2CCN(Cc3ccccc3Cl)CC2)cc1 | 8.51% |
| CC1=NN(C(=O)CCc2ccccc2O)C(O)(C(F)(F)F)C1 (configuration not stated) | -5.78% |
| Cc1cc(F)ccc1S(=O)(=O)N1CCCOC1CNC(=O)C(=O)NCCC1=CCCCC1 (configuration not stated) | -6.72% |
| O=C(c1ccc(Cl)cc1)c1cnc(Nc2ccccc2)s1 | 25.8% (active) |
| COc1cc(NC(=S)N2CCCC(C)C2)cc(OC)c1OC (configuration not stated) | 6.42% |
| Cc1ccc(C)c(NC(=O)CCC(=O)N/N=C2/CC(=O)CC(C)(C)C2)c1 | 6.45% |
| Cc1cccc(COc2ccccc2/C=N/Nc2ccc([N+](=O)[O-])cc2)c1 | 28.7% (active) |
| O=C(COC(=O)c1cc(-c2cccs2)nn1-c1ccccc1)Nc1cc([N+](=O)[O-])ccc1Cl | 7.72% |
| COc1cc(OC)cc(-c2nnc(N(C)C(=O)c3ccncc3)s2)c1 | 11.3% |
| O=C(Nc1ccccc1Cl)/C(Cl)=C(\Cl)S(=O)c1ccccc1 (configuration not stated) | 27% (active) |
| O=C(NCc1ccco1)c1ccc(NS(=O)(=O)c2cccc([N+](=O)[O-])c2)cc1 | 11.7% |
| CCCCCCOc1ccc(OC(=O)c2cccnc2)cc1 | -5.46% |
| C=C1c2cc(CC)ccc2NC(=O)N1c1ccc(C)cc1 | 1.66% |
| CCOc1ccc(-c2n[nH]c(=S)n2/N=C/c2cc3c(cc2[N+](=O)[O-])OCO3)cc1 | -2.5% |

| SMILES | inhibition |
| --- | --- |
| C=C(C)C1CC=C(C)/C(=N\NC(=O)CNc2ccccc2OC)C1 (configuration not stated) | 3.79% |
| CCOC(=O)c1[nH]cnc1C(=O)Nc1ccccc1C | 4.26% |
| CN(C)c1ccc(C=NCCc2ccc(S(N)(=O)=O)cc2)cc1 | -10.3% |
| CC(=O)c1c(C)[nH]c(C(=O)OCC(=O)Nc2sc3c(c2C#N)CCCC3)c1C | -2.59% |
| CC1=NN(c2cccc(Cl)c2)C(=O)C12CC(C)=C(C)CS2 (configuration not stated) | 2.14% |
| CN(c1ccccc1)c1nc(N)c([N+](=O)[O-])c(NCc2ccco2)n1 | -1.5% |
| CC(=O)Nc1ccc(NC(=O)COc2ccc(S(=O)(=O)NC(C)c3ccccc3)cc2)cc1 (configuration not stated) | -6.49% |
| CC1CCN(c2ccc([N+](=O)[O-])cc2C(N)=O)CC1 | 12.4% |
| Cn1nnnc1-c1cc(Cl)cc(Cl)c1 | -10.5% |
| Cc1nn(C)c(C)c1CN(C(=O)CCc1nnc(Cc2c[nH]c3ccccc23)o1)C(C)C | -4.71% |
| O=C(/C=C/c1ccc(N2CCOCC2)cc1)c1ccccc1 | 27.9% (active) |
| CCc1cccc(CC)c1NC(=O)COc1ccccc1C(=O)c1cc(C#N)c(=O)n(C2CCCCC2)c1 | -16.2% |
| CCn1c2ccccc2c2cc(NC(=O)C/C(C)=N/NC(=O)c3ccccc3N)ccc21 | -6.09% |
| COc1ccc(-c2oc3ncn(Cc4ccco4)c(=N)c3c2-c2ccc(OC)cc2)cc1 | -4.97% |
| COc1ccc(C2CC(c3cccs3)=NN2c2ccc(F)cc2)cc1OC (configuration not stated) | 5.58% |
| CC/S(CC1CC1(Cl)Cl)=N\S(=O)(=O)c1ccc(C)cc1 (configuration not stated) | -3.44% |
| CS(=O)(=O)N(Cc1ccccc1Cl)c1ccc(C(=O)NCc2cccnc2)cc1 | -15.2% |
| Cc1cccc(C(=O)NC(=S)N2CCN(c3ccc([N+](=O)[O-])cc3)CC2)c1 | -12.6% |
| CN(C)CCCN1C(=O)CSC1c1ccc([N+](=O)[O-])cc1 (configuration not stated) | 2.09% |

| SMILES | inhibition |
| --- | --- |
| CCc1ccc2c(c1)C1(NN=C(c3ccccc3)S1)C(=O)N2 (configuration not stated) | 25.3% (active) |
| O=C(Nc1ccccc1)O/N=C1\CCCCC1c1ccc([N+](=O)[O-])cc1[N+](=O)[O-] (configuration not stated) | 5.14% |
| Cc1cccc(C(=O)Nc2ccccc2C(=O)NCc2cccnc2)c1 | -0.85% |
| COc1cccc(C(=O)Nc2cc3c(cc2Br)OCCCO3)c1 | 5.11% |
| CCOC(=O)CCCN1CC(O)=C(c2nc3ccccc3s2)C1=N | -14.8% |
| CC1CCN(C(=O)c2ccc(CSc3ccc(Cl)cc3)cc2)CC1 | 2.08% |
| O=C(Nc1ccc(Br)cn1)c1ccc([N+](=O)[O-])cc1Cl | 0.87% |
| COC(=O)Cc1nc2ccccc2[nH]1 | 9.21% |
| COCCCNC(=S)NNC(=O)C(O)(c1ccccc1)c1ccccc1 | 1.88% |
| CCOc1cccc(/C=C/c2ccc3ccccc3n2)c1OC(C)=O | 8.04% |
| O=C(NCC1CCCO1)C1CCN(C2CCN(C(=O)C3CCCCC3)CC2)CC1 (configuration not stated) | -1.44% |
| COC(=O)Cc1cc(=O)n(-c2nc3ccccc3s2)[nH]1 | 25.2% (active) |
| O=C(Nc1ccc(-n2ccnc2P(=O)(O)c2ccccc2)cc1)c1ccccc1Br | -8.07% |
| Cc1cccc(C)c1NC(=O)C1CCCN1C(=O)OC(C)(C)C (configuration not stated) | -1.58% |
| CC(=O)c1cc(C#N)c(N2CCCCC2)nc1C | 7.39% |
| Cn1cnnc1SCC(=O)Nc1ccc(N2CCOCC2)cc1 | -8.28% |
| Cc1nc(N2CCN(c3ncccn3)CC2)c2oc3ccccc3c2n1 | 7.8% |
| Nc1nc(SCC(=O)NCCN2CCOCC2)nc2sc3c(c12)CCC3 | 4.71% |
| COc1cc(/C=N/O)ccc1OCc1ccc([N+](=O)[O-])cc1 | -3.68% |
